# Assay outcomes as filed in PubChem.
# EPAC2 agonist = agonists of human EPAC2 (RAPGEF4); EPAC2 activation, biochemical qHTS; response scale: 100% = 6.5 mM cAMP response; Q8WZA2; actives 0.079% (n = 360,000); Potency, µM (series often up to 154 µM), inactives show top-dose activation, most hits filed as activators; also: potency is read from the fitted curve at half-maximal effect; nearly all actives have a fitted effect of over 50% in size
#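 Guanine nucleotide exchange by EPAC2 is measured as reduced fluorescence of BODIPY-GDP once it is released from 250 nM Rap1B. Plates are read kinetically for 30 min at room temperature; results are scaled to 6.5 mM cAMP.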
# FBPA coupling cs = counter-screen for Giardia aldolase inhibitors: coupling enzyme system; coupling enzyme system counterscreen, AmpLite Red fluorescence; activity change, negative = inhibition, % at 58.2 µM, hits read low; actives 0.67% (n = 290,000); in the data active = activity change below about -30%; also: % is scaled to controls: 0 for no effect and ±100 for the full control effect
#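 Fluorescence at 525 nm excitation and 598 nm emission measured inhibition of the coupled detection system without aldolase. Compounds (at 57.5 uM final) were preincubated 10 min at room temperature with coupling enzyme reagent before a 20 min substrate/AmpLite Red step.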
# USP1 inh = USP1/UAF1 (human) deubiquitinase inhibition; recombinant USP1/UAF1, Ub-Rhodamine cleavage fluorescence; O94782; Potency, µM (top dose mostly 57.1 µM), without a hit: at the highest dose activity change, negative = inhibition, hits mostly inhibitors; actives 0.23% (n = 390,000); also: potency is read from the fitted curve at half-maximal effect; % is scaled to controls: 0 for no effect and ±100 for the full control effect; nearly all actives have a fitted effect of over 60% in size
#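 In this screen, compounds sit with the deubiquitinase complex (1nM) for 15 min at room temperature before Ub-Rho is added at 150nM final. Fluorescence rise is then followed for 6 reads every 60 seconds.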
# EPAC1 antagonist = blocks human EPAC1 exchange factor. EPAC1 GEF assay, Rap1b-BODIPY-GDP exchange fluorescence. actives 0.14% (n = 360,000). Potency, µM (top dose mostly 115 µM), for inactives: top-dose activity change, negative = inhibition, most hits filed as inhibitors;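 also: potency is read from the fitted curve at half-maximal effect; plate controls were vehicle for no effect and positive control for full effect; nearly all actives have a fitted effect of over 50% in size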
# EPAC2 antagonist = blocks human EPAC2 exchange factor; Q8WZA2; EPAC2 GEF exchange of Rap1B-BODIPY-GDP, fluorescence; Potency, µM (highest dose often 114 µM), for inactives: at the top dose activity, negative = inhibition, most hits filed as inhibitors; actives 0.18% (n = 360,000); AID 720708; also: potency is read from the fitted curve at half-maximal effect; % is scaled to controls: 0 for no effect and ±100 for the full control effect; nearly all actives have a fitted effect of over 45% in size
# EPAC1 ag = agonists of human EPAC1. AID 720707. Potency, µM (titrated, usually from 154 µM), for inactives: at the top dose activation, most hits filed as activators. EPAC1 agonist qHTS, biochemical assay; response scale: 100% = response to 6.5 mM cAMP. actives 0.073% (n = 360,000); also: potency is read from the fitted curve at half-maximal effect; nearly all actives have a fitted effect of over 60% in size
#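 Compounds were pinned as a concentration titration into mixtures of EPAC1 (100 nM), BODIPY-GDP-loaded Rap1B (250 nM) and GDP (50 uM). After 5 min at room temperature, fluorescence was followed for 30 min; activity was scaled to 6.5 mM cAMP.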
# An asterisk follows results filed as active; u = inconclusive; x = no result shown. An excerpt weighted towards active compounds, which were near 0.87% of everything screened. Unless noted, calls follow the shape of the dose curve; as a rule, active = well fitted curve in the direction sought with a large enough effect; inconclusive = small, poorly fitted or top-dose-only effect, or another doubt; inactive = no such curve, though single readings can be large; an effect the other way counts as inactive or inconclusive.
SMILES,EPAC2 agonist,FBPA coupling cs,USP1 inh,EPAC1 antagonist,EPAC2 antagonist,EPAC1 ag
Cc1cccc(N2CCN(S(=O)(=O)c3ccc4c(c3)CCN4C(=O)CCC(=O)O)CC2C)c1 (stereo not given),13%,10,-13%,20µM*,61%,56µM*
COc1cccc(C2=NN(C(=O)c3ccco3)C(c3ccco3)C2)c1 (stereo not given),6%,x,-18%,7%,14µM*,13%
O=C(Nc1ccccc1)Oc1ccc[nH]c1=O,8%,-44*,u,1%,-11%,1%
O=C(Nc1ccc2nc3ccccc3nc2c1)c1ccc(Br)cc1,-3%,-39*,-20%,3%,5%,-5%
O=C(CSc1ccc(-c2ccccc2)nn1)N1CCOCC1,10%,1,-21%,-1%,2%,-1%
CC(=O)N(C)C1=C(N2CCOCC2)C(=O)c2ccccc2C1=O,1%,-56*,u,1%,-1%,-6%
O=C(N/N=C/c1cccc(Oc2ccccc2)c1)c1ccccc1Br,15%,-32*,1%,6%,6%,19%
COc1cccc(CN2C(=O)C(C)Oc3ccccc32)c1 (stereo not given),1%,-3,-13%,-8%,-16%,12%
O=[N+]([O-])c1cc(-c2ncccn2)c([N+](=O)[O-])s1,8%,-84*,u,-3%,-12%,14%
C/C(CC(=O)Nc1ccc2ccccc2c1)=N\NC(=O)c1cnccn1,-1%,4,-3%,55%,-6%,40µM*
Nc1nnc2c(n1)CCCC2,9%,-30*,16µM*,7%,11%,5%
Cc1ccc(N2C(=O)c3cccc4c(N5CCN(C)CC5)ccc(c34)C2=O)c2cccnc12,-13%,3,28µM*,5%,8%,22%
C=CCOc1c(Br)cc(CNc2ccc(NC(=O)CCC)cc2)cc1OCC,2%,-1,-23%,-6%,2%,6%
O=C(O)C1CC=CCC1C(=O)NNc1c(Cl)cc(Cl)cc1Cl (stereo not given),2%,11,-6%,0%,-1%,-3%
O=C1/C(=C/c2ccco2)Oc2c1ccc(O)c2CN1CCCCC1,-34%,-8,32µM*,-16%,53%,u
Cc1[nH]c2ccccc2c1C1(O)C(=O)N(C(C)C)c2ccccc21 (stereo not given),12%,-26,-13%,-1%,0%,9%
Cc1ccc(S(=O)(=O)Nc2cccc3ncccc23)cc1,9%,-1,-1%,-29%,12%,12%
C=C1CCN(C(Cc2ccccc2)C(=O)OC)S(=O)(=O)c2ccc(F)cc21 (stereo not given),12%,-2,-24%,-20%,56µM*,-17%
O=C(N/N=C/c1cc(Br)c(O)c(Br)c1)c1cc2c(ccc3ccccc32)o1,8%,x,u,28µM*,-14%,-4%
O=C(N/N=C/c1cccc(Oc2ccccc2)c1)c1cccc(Br)c1,12%,x,-17%,8%,-3%,12%
O=C(COC(=O)C1=COCCO1)Nc1ccc(F)c(F)c1,-1%,x,-11%,5%,3%,-4%
O=C(Nc1cccs1)Nc1ccccc1Cl,6%,-6,3%,-21%,22µM*,-4%
O=C(Nc1ccc(N2CCOCC2)c(Cl)c1)c1cccnc1Cl,4%,-5,-20%,-17%,1%,19%
CCOC(=O)c1c(C)[nH]c(C=Nc2ccc(OC)cc2)c1O,10%,-6,-18%,-2%,-6%,8%
COc1cccc(NS(=O)(=O)c2ccc3c(c2)C2C=CCC2C(c2ccc(C(=O)O)cc2)N3)c1 (stereo not given),-4%,-6,u,50µM*,3%,-7%
CC(C)(C)c1cc(-c2csc(Nc3ccccc3)[n+]2Cc2ccc(C(=O)O)cc2)cc(C(C)(C)C)c1O,-10%,7,u,79µM*,-23%,-1%
